# Compound activity (PubChem)
# Gli-Sufu block – antagonists of Gli-Sufu signaling; Sufu-KO-LIGHT fibroblasts, Gli luciferase reporter luminescence; inhibition, % at 5 µM; 340,000 compounds, 0.74% hits; AID 588413;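 active means inhibition above about 55%, limit read from the data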;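 further: 0% = DMSO-treated cells and 100% = wells with medium but no cells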
# aSyn UTR inh – MLPCN primary screen, SNCA 5' untranslated region | alpha-synuclein 5'UTR reporter, inhibitor activity | inhibition, % (tested at 7.5 µM) | AID 1813 | 300,000 compounds, 0.82% hits; in the data active means inhibition above about 60%; inconclusive means no clear call, values can overlap the other calls;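 further: H4 neuroglioblastoma cells stably carrying SNCA 5'UTR luciferase fusion; 0% = DMSO wells and 100% = positive control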
# H9c2 TAG inh – reduces triacylglycerol accumulation in H9c2 cells | Nile Red lipid (TAG) fluorescence; cells loaded with 200 µM oleic acid | inhibition, % at 12.5 µM | 230,000 compounds, 0.66% hits | AID 651582;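 active means pattern-corrected inhibition of lipid staining of at least 50% with the nuclear-stain viability signal not falling by more than 50%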;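 further: 0% = DMSO wells and 100% = triacsin C control wells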
# 697 NFkB inh – lowers PMA/ionomycin-induced NF-kB signal in 697 B cells; 697 B-cell NF-kB luciferase reporter, 16 h; inhibition, % at 4 µM; 330,000 compounds, 0.33% hits; AID 435022; in the data active means inhibition above about 35%
# Shn3 3UTR inh – reduces Shn3 3'UTR luciferase signal in osteoblasts | Clone20 osteoblast Shn3 3'UTR firefly luciferase, 24 h | inhibition, % at 12.5 µM | 360,000 compounds, 0.52% hits;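 active means mean inhibition of at least 75% with every replicate also reaching 75%; inconclusive means mean inhibition at least 75% but some replicate below; inactive means mean inhibition below 75%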;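 further: 0% = median of neutral control wells and 100% = pilot-screen positive control compound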
# Jurkat NFkB inh – inhibitors of the PMA/ionomycin-induced NF-kB reporter in Jurkat cells; AID 435003; inhibition, % at 4 µM; 330,000 compounds, 0.53% hits; PMA/ionomycin-induced NF-kB luciferase reporter, luminescence; in the data active means inhibition above about 50%
# The depositor's hits bear a star; ? = inconclusive; · = no result shown. The list is not random: actives were taken first. Their share in the collection is about 2.3%.
SMILES,Gli-Sufu block,aSyn UTR inh,H9c2 TAG inh,697 NFkB inh,Shn3 3UTR inh,Jurkat NFkB inh
Cc1cc(S(=O)(=O)c2ccc([N+](=O)[O-])cn2)ccc1Br,6,13,89,-35,98*,2
COc1cccc2sc3cc(C#CC4(O)CCCCC4)ccc3c(=O)c12,13,·,4,-136,-98,-11
Cc1ccc2nc(N(CCCN(C)C)C(=O)c3ccc(S(=O)(=O)N4CCc5ccccc5C4)cc3)sc2c1,12,88*,69*,4,25,10
CCc1nc2ccccc2c2nc3ccccc3n12,-17,-50,-7,-18,-5,0
Cc1c(Cl)cnc(NC(=O)COC(=O)c2ccc3ncsc3c2)c1Cl,-65,67*,·,-1,-15,1
CC(C)NC(=O)Nc1ccc2c(c1)C(=O)N([C@H](C)CO)C[C@H](C)[C@@H](CN(C)C(=O)NC1CCCCC1)O2,29,·,-6,4,-2,-2
O=C1NC(c2ccc(Cl)c([N+](=O)[O-])c2)Nc2ccccc21 (stereo not drawn),28,-30,0,-4,-24,-1
O=C(Nc1nc2cc3c(cc2s1)OCO3)c1ccco1,-29,80*,-20,·,46,·
CC(C)(C)N(Cc1ccc2c(c1)OCO2)C(=O)/C=C\S(=O)c1ccccc1 (stereo not drawn),3,·,83*,·,71,·
Cn1c2ccccc2c2ccc3c(c21)C(=O)C=CC3=O,9,·,19,·,94*,·
Cc1cc(C)c2sc(NNC(=O)c3ccc(S(=O)(=O)N4CCc5ccccc5C4)cc3)nc2c1,26,77*,26,-47,96*,29
COc1ccc(C(=O)c2ccc(N(C)C)cc2)c2ccccc12,42,74*,·,-30,13,33
O=C(Nc1nc2cc3c(cc2s1)OCO3)C1=COCCO1,-38,95*,-3,-185,73,-12
Nc1nnc(SCc2ccccc2Cl)s1,-9,-40,-11,-45,-27,-21
Cc1cc(C)c(C#N)c(SCc2ccccc2)n1,-8,32,-17,-1,-2,7
N#CC1=C(c2ccccc2)/C(=C/c2ccccc2)OC1=O,-18,20,9,6,95*,19
O=C(/C=C\NCC(=O)c1ccccc1)c1ccc(F)cc1,-5,-55,·,2,-17,-10
CCc1ccc2c(Cl)c(C(=O)N/N=C/c3c[nH]c4ccccc34)sc2c1,-16,12,7,-20,5,13
CN(C)CCCN(C(=O)c1cc(-c2cccs2)nc2ccccc12)c1nc2ccc(F)cc2s1,3,99*,60*,14,8,18
O=C(NC(=S)Nc1nc(-c2cccc([N+](=O)[O-])c2)cs1)c1cc(Cl)ccc1Cl,·,22,9,-3,-3,-8
Cc1ccc(C(=O)Nc2c(C)n(C)n(-c3ccccc3)c2=O)cc1S(=O)(=O)N1CCCCC1,0,·,11,4,23,1
Cc1ccc(CNC(=O)c2c(-c3ccccc3Cl)noc2C)cc1,-4,3,·,-3,1,-2
COc1ccc(CC(N)c2csc(NC(=O)Nc3cccc(C(F)(F)F)c3)n2)cc1 (stereo not drawn),·,·,129,·,96*,·
COc1ccc(NC(=O)c2ccco2)cc1NC(=O)c1ccco1,-9,-31,14,2,11,-2
COc1ccc(C(=O)N/C(=C/c2ccc(Cl)cc2)C(=O)NCc2ccncc2)cc1,-20,5,·,2,14,10
SMILES,Gli-Sufu block,aSyn UTR inh,H9c2 TAG inh,697 NFkB inh,Shn3 3UTR inh,Jurkat NFkB inh
O=C(Nc1ccc(Cl)cc1)Nc1ccc(N2CCCC2)c(S(=O)(=O)Nc2ccccc2Cl)c1,14,35,-12,-37,97*,-12
O=C(Nc1nc(-c2ccccn2)cs1)c1cccc(S(=O)(=O)N2CCOCC2)c1,27,·,9,-45,88*,10
COc1ccc(NC(=O)C2CCCN2S(=O)(=O)c2ccc3c(c2)CCC(=O)N3)c(OC)c1 (stereo not drawn),4,·,4,3,-4,-16
CCOC(=O)C1CCCN(S(=O)(=O)c2ccc(S(=O)(=O)N3CCCC3)cc2)C1 (stereo not drawn),33,-14,-14,2,88*,37
C[C@H]1COC(=O)[C@H](NC(=O)OCC2c3ccccc3-c3ccccc32)C/C=C\C[C@H](CC(=O)N(CCO)Cc2ccccc2)C(=O)N1,38,·,-17,-3,?,-7
O=C(OCCN1C(=O)c2cccc3c(N4CCOCC4)ccc(c23)C1=O)c1ccc(Cl)cc1Cl,17,99*,32,·,22,·
